PrP UTR inh: suppresses PrP 5' UTR mRNA reporter expression; cell-based PrP 5' UTR mRNA reporter, plate reader; inhibition, % (no concentration beside the values); 340,000 tested, 0.35% active; AID 488862; in the data active = inhibition above about 52%; also: 0 = median of the neutral control wells
Mtb UGM inh: inhibitors of M. tuberculosis UDP-galactopyranose mutase. purified UGM, fluorescence polarization probe displacement. 320,000 tested, 0.06% active. inhibition, % at 10 µM. P9WIQ1. AID 504406; in the data active = inhibition above about 10%, passing the limit was not always enough
SSB-PriA inh: blocks PriA binding to SSB C-terminal tail; 430,000 tested, 0.6% active; inhibition, % at 33 µM; AlphaScreen SSBct-PriA binding, biotinylated peptide; in the data active = inhibition mostly above about 37%, no sharp cut-off; inactive = mostly below about 20%;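 also: plate controls were negative control peptide for no effect and reference peptide for full effect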
FadD28 binding: M. tuberculosis FadD28 bisubstrate binding inhibition; inhibition, % at 12.5 µM; 360,000 tested, 0.22% active; FadD28 bisubstrate probe binding, fluorescence polarization; in the data active = inhibition above about 8.5%, passing the limit was not always enough
Rv3671c protease: inhibitors of M. tuberculosis serine protease Rv3671c; P9WHR9; inhibition, % at 5.96 µM; 320,000 tested, 0.048% active; AID 2606; in the data active = inhibition above about 38%;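 also: extracellular domain of Rv3671c used as enzyme; 0% = enzyme with DMSO and 100% = no enzyme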
PrPC surface inh: reduces human prion protein on the cell surface; P04156; inhibition, % at 13.8 µM; cell surface PrPC, TR-FRET read-out; 370,000 tested, 0.43% active; AID 720596; in the data active = inhibition above about 24%; also: 0% = median of the test wells and 100% = reference compound wells
PrP UTR cherry: prion 5' UTR mRNA inhibition, cherry-pick retest. inhibition, % at 2.5 µM. 1,100 tested, 48% active. cell-based prion protein 5' UTR reporter, plate reader. shares compounds with PrP UTR inh. AID 504592; in the data active = inhibition above about 54%
DNA intercalat: DNA intercalation detected by acridine orange polarization counter-screen; acridine orange-DNA binding, fluorescence polarization; shares compounds with Mtb UGM inh; AID 463198; AC50, µM; 35 tested, 60% active;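 active = fitted AC50 no greater than ten times the top concentration tested, cut at about 17 µM in these data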
PrPC TRFRET cf: confirmation of inhibitors of cell surface human prion protein | shares compounds with PrPC surface inh | cell surface PrPC level, TR-FRET | inhibition, % at 13.8 µM | 1,500 tested, 65% active; in the data active = inhibition above about 25%
LD9 tox: kills or reduces viability of LD9 cells in PrPc counter-screen. shares compounds with PrPC surface inh. LD9 cells cytotoxicity, luminescence viability. inhibition, % at 13.8 µM. 1,500 tested, 29% active; in the data active = inhibition above about 9.5%
The depositor's hits bear a star; ? = inconclusive; / = not tested or not shown. Sampled rows, rich in hits. Any-hit rate of the full collection: about 1.2%.

SMILES | PrP UTR inh | Mtb UGM inh | SSB-PriA inh | FadD28 binding | Rv3671c protease | PrPC surface inh | PrPC TRFRET cf | LD9 tox | others
O=C(Nc1ccc2ncsc2c1)C(c1ccccc1)c1ccccc1 | / | / | -12 | / | / | / | / | /
CC(=O)N1CCC(CNC2CCOCC2)CC1 | / | / | -14 | / | / | / | / | /
O=C(Cn1c(=O)oc2ccccc21)N1CCC(n2c(=O)[nH]c3ccc(F)cc3c2=O)CC1 | / | / | -8 | / | / | / | / | /
Cc1cccc(Nc2ccc(NCCNC(=O)c3cccs3)nn2)n1 | / | / | -8 | / | / | / | / | /
COc1ccc2ccccc2c1C(O)c1nccn1C (centres undefined) | -12 | 39* | -13 | 7 | 13 | -31 | / | / | DNA intercalat=>35
CCOc1ccc(N(C(C)C(=O)N2CCCC2)S(C)(=O)=O)cc1 (centres undefined) | -18 | 2 | 4 | -2 | 3 | -8 | / | /
CCOC(=O)N1CCN(c2cc(NCCC(=O)O)c3c4c(onc24)-c2ccccc2C3=O)CC1 | -7 | -30 | 71 | 15* | -30 | / | / | / | DNA intercalat=>35
CCN(CC)c1ccc2nc3c4ccccc4c(=O)cc-3oc2c1 | / | -2 | -49 | / | / | -9 | / | /
CN1CCN(c2ccc(NC(=O)N3CCc4ccccc43)cc2)CC1 | 64* | -2 | 4 | 0 | 0 | 0 | / | / | PrP UTR cherry=?
O=C(Cc1ccccc1)Nc1nnc(-c2ccco2)o1 | 0 | 1 | 1 | -1 | 8 | -2 | / | /
O=C(O)C1(Br)CC12c1ccccc1-c1ccccc12 (centres undefined) | 54* | / | -5 | -3 | / | 1 | / | / | PrP UTR cherry=-7
O=C(NN=Cc1cccc2ccccc12)c1ccncc1 | / | / | 0 | / | / | / | / | /
COc1ccc(CN2C(=O)NC(=O)/C(=C\c3ccco3)C2=O)cc1 | -10 | 1 | 2 | ? | -17 | 6 | / | /
Cc1ccc(C(=O)c2cc([N+](=O)[O-])ccc2N2CCOCC2)c(C)c1 | 75* | / | 7 | -6 | -3 | -6 | / | / | PrP UTR cherry=86*
Cc1cc(NC(=O)c2ccc(-n3nncc3C)cc2)no1 | / | / | -5 | / | / | / | / | /
COc1ccc(-c2nc(CSc3nc4ccccc4c(=O)n3C3CCCC3)c(C)o2)cc1 | / | / | -8 | / | / | / | / | /
CCN1CCc2c(sc(NC(=O)c3ccc(S(=O)(=O)N4CCCCCC4)cc3)c2C(=O)NC)C1 | 2 | -1 | -14 | -2 | -5 | 52* | -24 | -3
O=C(NCCn1ccnc1-c1ccccn1)c1ccccc1Br | / | / | 0 | / | / | / | / | /
CC(=O)OC1C(O)C(C)OC(OC2C(OC(=O)C3CCC4C(C3)OC3(CC(OC(=O)/C=C/c5ccccc5)C(C)CO3)C43CO3)OC(C)C(O)C2OC(C)=O)C1O (centres undefined) | 84* | / | -9 | -4 | / | 86* | 98* | 67* | PrP UTR cherry=83*
CCN(CC)c1ccc(N2CCN(S(=O)(=O)c3ccc(OC)c(OC)c3)CC2)nn1 | / | / | 2 | / | / | / | / | /
COC(=O)c1ccc(Oc2cc(C)nc(-n3nc(C)cc3C)n2)cc1 | 59* | -1 | -5 | -1 | -10 | 12 | / | / | PrP UTR cherry=89*
O=C(O)c1ccc(O)cc1O | -14 | 0 | 5 | -3 | 6 | 0 | / | /
COC1(CNS(=O)(=O)c2cccc(Cl)c2C)CCSC1 (centres undefined) | / | / | 6 | / | / | / | / | /
Cc1nc(-c2ccccc2Cl)sc1CNC(=O)CCS(=O)(=O)c1ccccc1 | / | / | -3 | / | / | / | / | /
Cc1nc2ccccc2c2oc(C(=O)N3CCN(C4CCCCC4)CC3)cc12 | 1 | 4 | 3 | -1 | 1 | 26* | 21 | 15*
SMILES | PrP UTR inh | Mtb UGM inh | SSB-PriA inh | FadD28 binding | Rv3671c protease | PrPC surface inh | PrPC TRFRET cf | LD9 tox | others
Cc1ccc(NC(=O)C(=O)NC[C@](C)(O)c2cc3ccccc3s2)cc1F | / | / | -4 | / | / | / | / | /
COCCn1c(Sc2nc3ccccc3[nH]2)nc2c1c(=O)[nH]c(=O)n2C | / | / | 1 | / | / | / | / | /
CCOc1ccccc1C(=O)NCCCCNC(=O)c1ccccc1OCC | -15 | 0 | 3 | 0 | 3 | 8 | / | /
O=C(CCCN1C(=O)c2cccc3cccc(c23)C1=O)N1CCN(c2ccccc2)CC1 | -17 | 3 | 4 | -1 | 3 | 4 | / | / | DNA intercalat=>35
Nc1nc(-c2nonc2N)no1 | 71* | -1 | -16 | -3 | 8 | -3 | / | / | PrP UTR cherry=-20
COc1ccc(OC)c(-c2nnc(SCC(=O)Nc3ccc(OC(F)(F)F)cc3)o2)c1 | / | / | -8 | / | / | / | / | /
Nc1ccc2c(c1)C(=O)C(=O)c1ccccc1-2 | -37 | 1 | 14 | 6 | -122 | 64* | 61* | 99*
CC(=O)OC[C@]12CCC(C)=C[C@H]1O[C@@H]1[C@H](O)[C@@H](OC(C)=O)[C@@]2(C)[C@]12CO2 | 90* | 3 | -1 | 2 | 4 | 88* | 99* | 59* | PrP UTR cherry=97*
O=c1[nH]c2cc([N+](=O)[O-])ccc2c2ccccc12 | -6 | / | -3 | 2 | / | -25 | / | /
COc1ccc2c3c(cccc13)C(=O)CC2 | 1 | 79* | -8 | 47* | / | -7 | / | / | DNA intercalat=>35
CCOP(=O)(OCC)c1nc(-c2cccc3ccccc23)oc1N1CCCCC1 | 72* | 1 | -49 | -2 | 4 | 2 | / | / | PrP UTR cherry=1
COc1cccc(CNC(=O)C(=O)Nc2cccc(F)c2)c1 | / | / | -15 | / | / | / | / | /
CCC(C)(C)C1CCc2[nH]nc(C(=O)NC3CCCC3)c2C1 (centres undefined) | -1 | -1 | -34 | 1 | 9 | 0 | / | /
C[Se]C[C@@H](N)C(=O)O | -21 | -1 | -1 | -3 | 2 | 6 | / | /
Brc1ccc(C=NNc2ccc3ccccc3n2)cc1 | / | / | 8 | / | / | / | / | /
O=c1ccc2c(-c3ccccc3)c3ccc(O)cc3oc-2c1 | / | 41* | 0 | 6 | 19 | -23 | / | / | DNA intercalat=0.55*
NC(=O)C1CCN(C2=C(NS(=O)(=O)c3ccc(Cl)cc3)C(=O)c3ccccc3C2=O)CC1 | -32 | 5 | 28 | -4 | -35 | -55 | / | /
NC(=O)c1cc([N+](=O)[O-])ccc1NCc1ccc(N)cc1 | 74* | 0 | 14 | 0 | 3 | -19 | / | / | PrP UTR cherry=75*

Compound activity as filed in PubChem BioAssay.
